Reference: PubChem BioAssay (Tox21)
Records with an inconclusive call do not appear. Where a call stands in place of a potency, no number is given. Calls of active or inactive are those of the source. Unless noted, the call rests on the fitted dose curve; in most records, active means well fitted curve in the direction sought with a large enough effect in the repeat runs; inconclusive means weak or mixed curves; inactive means no such curve, though single readings can be large; an effect the other way counts as inactive or inconclusive.

Tests used:
[1] = qHTS assay to identify small molecule antagonists of the thyroid receptor (TR) signaling pathway (AID 743065); further: series mostly up to about 70 µM; nearly all actives have a fitted effect of over 55% in size
In short: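 Antagonism measured as loss of luciferase signal in GH3 cells stably carrying a TRE-luciferase reporter, co-treated with compound and T3 (1 nM final) for 23.5 h at 37 C. Viability was read in the same well by CellTiter-Fluor.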

[2] = test system: thyroid hormone receptor (rat, GH3 cells); assay: qHTS assay to identify small molecule agonists of the thyroid receptor (TR) signaling pathway (AID 743066; calls by dose curve)
[3] = molecular target: Estrogen receptor (Homo sapiens) (UniProt P03372); assay: qHTS assay to identify small molecule antagonists of the estrogen receptor alpha (ER-alpha) signaling pathway (AID 743069; active means well fitted curve in the direction sought with a large enough effect in the signal ratio in the repeat runs, not every such curve was filed as active; the % refers to the signal ratio)
In short: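 Compound effects are measured against 17beta-estradiol stimulation in HEK293 cells with a UAS-controlled beta-lactamase reporter for ER-alpha. Exposure lasts 18 hr at 37C; LiveBLAzer B/G FRET substrate follows for 2 hr at room temperature.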

[4] = qHTS assay to identify small molecule antagonists of the estrogen receptor alpha (ER-alpha) signaling pathway - cell viability counter screen (AID 743074; calls by dose curve;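 further: HEK293 cells carrying ER-alpha-UAS-bla reporter stimulated with 17beta-estradiol; nearly all actives have a fitted effect of over 45% in size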)
[5] = molecular target: Estrogen receptor (Homo sapiens) (UniProt P03372); assay: qHTS assay to identify small molecule agonists of the estrogen receptor alpha (ER-alpha) signaling pathway (AID 743075; calls by dose curve)
[6] = molecular target: Estrogen receptor (Homo sapiens) (UniProt P03372); assay: qHTS assay to identify small molecule agonists of the estrogen receptor alpha (ER-alpha) signaling pathway using the BG1 cell line (AID 743079); further: nearly all actives have a fitted effect of over 20% in size
[7] = qHTS assay to identify small molecule antagonists of the estrogen receptor alpha (ER-alpha) signaling pathway using the BG1 cell line (AID 743080; calls by dose curve;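 further: BG1 cells stimulated with 17beta-estradiol alongside compound; series mostly up to about 70 µM; nearly all actives have a fitted effect of over 25% in size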)
In short: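 BG1Luc4E2, endogenous ER-alpha, 4xERE-luc; 5 d charcoal-stripped FBS, phenol red free; 24 h plating; cpd + 17beta-estradiol 21.5 h, 37 C/5% CO2; CellTiter-Fluor viability 30 min, then ONE-Glo luciferase 30 min RT.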

[8] = qHTS assay to identify small molecule antagonists of the estrogen receptor alpha (ER-alpha) signaling pathway using the BG1 cell line - cell viability counter screen (AID 743081);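 further: compound given together with 17beta-estradiol as the ER stimulus; series mostly up to about 70 µM; nearly all actives have a fitted effect of over 45% in size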
Aromatase (Homo sapiens) = Aromatase (Homo sapiens) (UniProt P11511); assay: qHTS assay to identify aromatase inhibitors (AID 743083); further: series mostly up to about 70 µM; nearly all actives have a fitted effect of over 55% in size
[9] = qHTS assay to identify aromatase inhibitors - cell viability counter screen (AID 743084);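 further: cells stimulated with testosterone during compound exposure; nearly all actives have a fitted effect of over 55% in size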
[10] = molecular target: Aryl hydrocarbon receptor (Homo sapiens) (UniProt P35869); assay: qHTS assay to identify small molecule that activate the aryl hydrocarbon receptor (AhR) signaling pathway (AID 743085); further: nearly all actives have a fitted effect of over 15% in size; further: potency means the concentration at half of the fitted maximal effect;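 on activation: HG2L7.5c1 human HepG2 liver cells with stably integrated DRE-driven firefly reporter; series mostly up to about 70 µM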
In short: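 HepG2 cells (HG2L7.5c1) stably carrying a firefly luciferase reporter driven by 20 dioxin responsive elements were exposed to compound for 24 h at 37C after a 5 h settling period; luminescence rise (ONE-Glo) indicated activation.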

[11] = qHTS assay to identify small molecule that activate the aryl hydrocarbon receptor (AhR) signaling pathway - cell viability counter screen (AID 743086);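 further: HepG2 liver cells carrying the AhR DRE luciferase reporter; series mostly up to about 70 µM; nearly all actives have a fitted effect of over 45% in size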
In short: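 Cytotoxicity counter screen: CellTiter-Fluor signal (30 min, 37 C) in 4000 HepG2 cells/well carrying the DRE-luciferase reporter, following 24 h compound exposure at 37 C.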

[12] = molecular target: Peroxisome proliferator-activated receptor gamma (Homo sapiens) (UniProt P37231); assay: qHTS assay to identify small molecule agonists of the peroxisome proliferator-activated receptor gamma (PPARg) signaling pathway (AID 743094; active means well fitted activation curve with a large enough effect in the signal ratio in the repeat runs, not every such curve was filed as active; the % refers to the signal ratio)
In short: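 Stably transfected HEK293H cells (GeneBLAzer PPARg UAS-bla) were incubated with test substances for 17 h at 37C after a 5 h pre-incubation; beta-lactamase activity was then detected by FRET substrate fluorescence.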

[13] = molecular target: Peroxisome proliferator-activated receptor gamma (Homo sapiens) (UniProt P37231); assay: qHTS assay to identify small molecule antagonists of the peroxisome proliferator-activated receptor gamma (PPARg) signaling pathway (AID 743191; calls by dose curve; further: series mostly up to about 63 µM; nearly all actives have a fitted effect of over 30% in size)
In short: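 Beta-lactamase reporter under UAS control in HEK293H PPARg-bla cells; compound treatment 17 h at 37C. Read-out: fluorescence intensity after 1 h room-temperature incubation with LiveBLAzer B/G FRET substrate.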

[14] = qHTS assay for small molecule agonists of the antioxidant response element (ARE) signaling pathway (AID 743202; active means well fitted activation curve with a large enough effect in the signal ratio in the repeat runs, not every such curve was filed as active; the % refers to the signal ratio)
In short: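 An ARE-responsive beta-lactamase gene stably integrated in HepG2 cells serves as reporter. After 5 h plating and 16 h compound incubation at 37 C, fluorescence of the B/G FRET substrate was measured.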

[15] = qHTS assay for small molecule agonists of the antioxidant response element (ARE) signaling pathway - cell viability counter screen (AID 743203; calls by dose curve; further: nearly all actives have a fitted effect of over 55% in size)
In short: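 Cells (ARE-bla HepG2, 2,000/well) receive DMSO-dissolved compounds after a 5 hrs rest. Plates incubate 16 hrs at 37C/5% CO2. CellTiter-Glo luminescence is then recorded after 30 min at room temperature.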

[16] = qHTS assay for small molecule activators of the heat shock response signaling pathway - cell viability counter screen (AID 743209); further: nearly all actives have a fitted effect of over 50% in size
In short: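 Quantitative HTS format, Tox21 10K library. HeLa cells carrying an HSE-driven beta-lactamase reporter were treated 5 h at 37 C, then assessed for viability by CellTiter-Glo luminescence.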

[17] = qHTS assay to identify small molecule agonists of the peroxisome proliferator-activated receptor delta (PPARd) signaling pathway - cell viability counter screen (AID 743211); further: nearly all actives have a fitted effect of over 55% in size
In short: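 PPARd-bla HEK293H cells (UAS-beta-lactamase reporter) were treated with compounds for 17 h at 37 C. Viability was then read in the same wells by CellTiter-Glo luminescence after 30 min at room temperature.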

[18] = qHTS assay to identify small molecule antagonists of the peroxisome proliferator-activated receptor gamma (PPARg) signaling pathway - cell viability counter screen (AID 743194); further: nearly all actives have a fitted effect of over 55% in size
In short: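 Viability was measured as CellTiter-Glo luminescence in GeneBLAzer PPARg UAS-bla HEK293H cells. These cells had been exposed 17 h at 37 C to compounds together with rosiglitazone at 50 nM final, with the beta-lactamase readout taken in the same wells.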

[19] = qHTS assay for small molecule activators of the heat shock response signaling pathway (AID 743210; active means well fitted activation curve with a large enough effect in the signal ratio in the repeat runs, with a control signal flat, not every such curve was filed as active; the % refers to the signal ratio;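 further: HeLa cells with beta-lactamase reporter driven by heat shock elements; series mostly up to about 63 µM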)
In short: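 In HSE-bla HeLa cells, 5 h compound incubation (37 C) precedes addition of LiveBLAzer B/G substrate; after 2.5 h at room temperature, fluorescence intensity indicates reporter induction.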

Sequence of Peroxisome proliferator-activated receptor gamma (Homo sapiens) (P37231 whole entry, looked up): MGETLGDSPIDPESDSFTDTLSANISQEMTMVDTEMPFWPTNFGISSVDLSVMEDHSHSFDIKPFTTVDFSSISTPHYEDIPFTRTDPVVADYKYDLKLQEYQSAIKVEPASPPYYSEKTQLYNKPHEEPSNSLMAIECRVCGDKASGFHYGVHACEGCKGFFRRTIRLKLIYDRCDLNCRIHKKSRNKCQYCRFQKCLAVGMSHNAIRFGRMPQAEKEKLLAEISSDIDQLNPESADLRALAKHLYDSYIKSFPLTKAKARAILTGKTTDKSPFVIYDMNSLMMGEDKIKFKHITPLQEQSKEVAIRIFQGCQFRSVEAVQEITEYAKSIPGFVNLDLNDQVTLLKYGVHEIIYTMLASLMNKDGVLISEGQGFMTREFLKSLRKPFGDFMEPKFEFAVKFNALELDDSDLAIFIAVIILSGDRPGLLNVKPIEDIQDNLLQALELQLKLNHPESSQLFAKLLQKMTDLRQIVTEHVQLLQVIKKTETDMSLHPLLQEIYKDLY
Sequence of Aromatase (Homo sapiens) (P11511 whole entry, looked up): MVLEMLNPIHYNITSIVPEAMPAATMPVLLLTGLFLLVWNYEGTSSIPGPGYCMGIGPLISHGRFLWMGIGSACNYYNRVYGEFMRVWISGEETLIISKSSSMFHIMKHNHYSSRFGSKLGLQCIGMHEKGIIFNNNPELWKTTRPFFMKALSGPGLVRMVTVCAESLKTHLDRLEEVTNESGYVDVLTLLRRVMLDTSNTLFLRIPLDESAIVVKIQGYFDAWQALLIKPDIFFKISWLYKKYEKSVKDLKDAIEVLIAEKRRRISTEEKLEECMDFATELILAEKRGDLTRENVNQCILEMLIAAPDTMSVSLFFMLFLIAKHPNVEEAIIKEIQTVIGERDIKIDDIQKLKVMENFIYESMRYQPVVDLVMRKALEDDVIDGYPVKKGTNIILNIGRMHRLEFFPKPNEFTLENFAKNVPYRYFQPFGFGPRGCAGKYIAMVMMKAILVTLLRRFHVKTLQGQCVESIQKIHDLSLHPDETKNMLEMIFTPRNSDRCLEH
Sequence of Estrogen receptor (Homo sapiens) (P03372 whole entry, looked up): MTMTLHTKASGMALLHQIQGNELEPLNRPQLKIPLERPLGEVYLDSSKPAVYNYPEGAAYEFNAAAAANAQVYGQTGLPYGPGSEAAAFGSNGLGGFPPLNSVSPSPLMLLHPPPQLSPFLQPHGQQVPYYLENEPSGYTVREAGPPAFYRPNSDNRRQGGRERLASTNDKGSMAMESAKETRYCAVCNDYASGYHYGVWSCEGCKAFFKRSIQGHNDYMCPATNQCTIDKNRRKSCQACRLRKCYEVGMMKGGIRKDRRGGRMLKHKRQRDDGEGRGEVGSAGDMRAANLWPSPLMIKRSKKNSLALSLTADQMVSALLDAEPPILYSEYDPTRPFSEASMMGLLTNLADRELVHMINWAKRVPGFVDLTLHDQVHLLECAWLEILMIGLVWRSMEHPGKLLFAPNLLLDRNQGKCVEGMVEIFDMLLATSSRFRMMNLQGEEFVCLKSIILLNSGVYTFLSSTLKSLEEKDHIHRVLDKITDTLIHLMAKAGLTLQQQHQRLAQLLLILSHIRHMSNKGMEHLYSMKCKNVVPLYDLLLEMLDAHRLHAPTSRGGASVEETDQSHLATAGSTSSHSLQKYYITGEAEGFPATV
Sequence of Aryl hydrocarbon receptor (Homo sapiens) (P35869 whole entry, looked up): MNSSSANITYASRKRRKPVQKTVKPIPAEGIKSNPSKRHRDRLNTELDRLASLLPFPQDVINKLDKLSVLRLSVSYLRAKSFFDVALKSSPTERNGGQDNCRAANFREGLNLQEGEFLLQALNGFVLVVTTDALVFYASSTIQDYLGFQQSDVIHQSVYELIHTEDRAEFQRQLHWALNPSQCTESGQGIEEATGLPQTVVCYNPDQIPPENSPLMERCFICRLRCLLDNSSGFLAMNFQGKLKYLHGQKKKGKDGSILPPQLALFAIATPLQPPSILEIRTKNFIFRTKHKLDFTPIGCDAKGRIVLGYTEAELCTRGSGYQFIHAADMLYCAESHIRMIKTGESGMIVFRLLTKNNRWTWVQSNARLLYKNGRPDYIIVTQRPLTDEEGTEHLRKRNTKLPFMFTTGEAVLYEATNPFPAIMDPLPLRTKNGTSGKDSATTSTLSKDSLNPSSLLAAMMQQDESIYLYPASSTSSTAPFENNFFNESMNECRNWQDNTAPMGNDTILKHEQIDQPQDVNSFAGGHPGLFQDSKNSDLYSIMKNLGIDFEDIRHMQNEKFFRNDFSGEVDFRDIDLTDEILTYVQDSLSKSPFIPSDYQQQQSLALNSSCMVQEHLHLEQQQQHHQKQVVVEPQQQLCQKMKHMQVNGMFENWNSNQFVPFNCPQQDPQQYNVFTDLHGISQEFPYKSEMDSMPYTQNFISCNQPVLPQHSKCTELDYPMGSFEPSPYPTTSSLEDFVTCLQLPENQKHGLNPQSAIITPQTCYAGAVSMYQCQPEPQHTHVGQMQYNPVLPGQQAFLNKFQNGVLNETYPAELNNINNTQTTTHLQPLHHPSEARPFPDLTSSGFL

SMILES	Potency [1]	outcome [2]	outcome [3]	outcome [4]	Potency [5]	Potency [6]	outcome [7]	Potency [8]	outcome (Aromatase (Homo sapiens))	Potency [9]	Potency [10]	Potency [11]	Potency [12]	outcome [13]	Potency [14]	outcome [15]	Potency [16]	outcome [17]	outcome [18]	outcome [19]
CC/C(C)=N\O[Si](C)(O/N=C(\C)CC)O/N=C(\C)CC	inactive	inactive	inactive	inactive	inactive	inactive	inactive	inactive	inactive	inactive	24.7 µM (active)	inactive	inactive	inactive	inactive	inactive	inactive	inactive		
CCCCOCC(C)O (stereo unspecified)	inactive	inactive	inactive	inactive	inactive	inactive	inactive	inactive	inactive	inactive	inactive	inactive	inactive	inactive		inactive	inactive	inactive	inactive	inactive
CC(C)C1OCCN1CCOC(=O)NCCCCCCNC(=O)OCCN1CCOC1C(C)C (stereo unspecified)	inactive	inactive	inactive	inactive	inactive	inactive	inactive	inactive	inactive	inactive	inactive	inactive	inactive	inactive	inactive		inactive	inactive		inactive
CCC(C)OC(C)CC (stereo unspecified)	inactive	inactive	inactive	inactive	inactive	inactive	inactive	inactive	inactive	inactive	inactive	inactive	inactive	inactive		inactive	inactive	inactive	inactive	inactive
CCCC(CC)c1ccccc1 (stereo unspecified)	inactive	inactive	inactive	inactive	inactive	inactive	inactive	inactive	inactive	inactive	inactive	inactive	inactive	inactive	inactive	inactive	inactive	inactive	inactive	inactive
O=C=NCC1CCCC(CN=C=O)C1 (stereo unspecified)	inactive	inactive	inactive	inactive	inactive	inactive	inactive	inactive	inactive	inactive	inactive	inactive	inactive	inactive			inactive	inactive		inactive
Cc1cc(C)c(C(=O)O)c(C)c1	inactive	inactive	inactive	inactive	inactive	inactive	inactive	inactive	inactive	inactive	inactive	inactive	inactive	inactive	inactive	inactive	inactive	inactive	inactive	inactive
OCC1CCC(CO)CC1 (stereo unspecified)	inactive	inactive	inactive	inactive	inactive	inactive	inactive	inactive	inactive	inactive	inactive	inactive	inactive		inactive	inactive	inactive	inactive	inactive	inactive
CC1CC(=O)CC(C)(C)C1 (stereo unspecified)	inactive	inactive	inactive	inactive	inactive	inactive	inactive	inactive	inactive	inactive	inactive	inactive	inactive		inactive		inactive	inactive	inactive	inactive
Nc1nnnn1-c1ccccc1	inactive	inactive	inactive	inactive	inactive	inactive	inactive	inactive	inactive	inactive	inactive	inactive	inactive	inactive	inactive		inactive	inactive	inactive	
CCOCCOCC	inactive	inactive	inactive	inactive	inactive	inactive	inactive	inactive	inactive	inactive	inactive	inactive	inactive		inactive	inactive	inactive	inactive	inactive	
CCCSSCCC	inactive	inactive	inactive	inactive	inactive	inactive	inactive	inactive	inactive	inactive	inactive	inactive	inactive	inactive	inactive	inactive	inactive	inactive	inactive	inactive
O=C(O)CCCCCC(=O)O	inactive	inactive	inactive	inactive	inactive	inactive	inactive	inactive	inactive	inactive	inactive	inactive	inactive	inactive		inactive	inactive	inactive		inactive
CCNC(=O)NCc1cccc(Cl)c1	inactive	inactive	inactive	inactive	inactive	inactive	inactive	inactive	inactive	inactive	inactive	inactive	inactive	inactive	inactive	inactive	inactive	inactive	inactive	inactive
COc1ccc2c(c1)c1c3n2CCN(C)C3=NCC1	inactive	inactive	inactive	inactive	inactive	inactive	inactive	inactive	inactive	inactive	13.3 µM (active)	inactive	inactive	inactive	inactive	inactive	inactive	inactive		inactive
